# About 83,000 compounds went through this panel and 20% of them were active in at least one assay; those are over-represented in the sample as a whole.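 Assay: single dose, 48 h. Readout: percent growth (0 = no net growth; negative = cell death). Active: <10.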 Unmarked numbers belong to inactive results. Activity calls are given as the source filed them.
# Experiments:
# Assay in all cases: NCI-60 one-dose screen, 48 h (100 = growth as untreated, 0 = no growth, -100 = all killed)
# Details in all cases: 10 µM
# HT29 colon = system: HT29 colon
# SNB-75 CNS = system: SNB-75 CNS
# SNB-19 CNS = system: SNB-19 CNS
# U251 CNS = system: U251 CNS
# PC-3 prostate = system: PC-3 prostate
# SK-MEL-5 melanoma = system: SK-MEL-5 melanoma
# UACC-62 melanoma = system: UACC-62 melanoma
# LOX IMVI melanoma = system: LOX IMVI melanoma
# SK-MEL-28 melanoma = system: SK-MEL-28 melanoma
# SK-MEL-2 melanoma = system: SK-MEL-2 melanoma
# EKVX NSCLC = system: EKVX NSCLC
# SN12C renal = system: SN12C renal
# TK-10 renal = system: TK-10 renal
# ACHN renal = system: ACHN renal
# CAKI-1 renal = system: CAKI-1 renal
# CCRF-CEM leukemia = system: CCRF-CEM leukemia
# MOLT-4 leukemia = system: MOLT-4 leukemia
# SR leukemia = system: SR leukemia
# UO-31 renal = system: UO-31 renal
# A498 renal = system: A498 renal
SMILES,growth (HT29 colon),growth (SNB-75 CNS),growth (SNB-19 CNS),growth (U251 CNS),growth (PC-3 prostate),growth (SK-MEL-5 melanoma),growth (UACC-62 melanoma),growth (LOX IMVI melanoma),growth (SK-MEL-28 melanoma),growth (SK-MEL-2 melanoma),growth (EKVX NSCLC),growth (SN12C renal),growth (TK-10 renal),growth (ACHN renal),growth (CAKI-1 renal),growth (CCRF-CEM leukemia),growth (MOLT-4 leukemia),growth (SR leukemia),growth (UO-31 renal),growth (A498 renal)
Cc1cs/c(=N\NC(=O)c2cc(-c3cc4ccccc4o3)nn2-c2ccccc2)n1-c1ccccc1,93.6%,89.7%,92.8%,87.6%,114%,42.5%,79.6%,82.7%,102%,91.6%,72.4%,96.7%,121%,88.7%,100%,75.7%,75%,76.9%,–,–
CSC1=NCCCC1,120%,99.9%,110%,103%,100%,106%,113%,98.4%,109%,105%,–,110%,125%,102%,115%,103%,108%,–,86.8%,106%
CCCCCCN(CCCCCC)CC(O)c1ccc2c3c(cccc13)CC2 (stereo unspecified),-4.58% (active),120%,82.4%,49.5%,51.5%,59.7%,65.2%,21.4%,71.7%,55.8%,71.5%,61.4%,–,53.8%,59.6%,–,53.3%,21.7%,32%,24.5%
Cc1ccc(NC(=O)NC2CCCCC2)cc1,101%,107%,102%,99.7%,104%,100%,105%,96.3%,104%,92%,–,106%,110%,106%,104%,98.9%,102%,–,96%,98.2%
N#Cc1cc(-c2cc3ccccc3o2)oc1N,7.97% (active),24.4%,24.5%,3.63% (active),-24.5% (active),-86.7% (active),29.2%,3.98% (active),41.2%,10.2%,-26.4% (active),8.73% (active),11.9%,1.36% (active),-10.4% (active),-29.6% (active),-12.4% (active),-23.5% (active),–,–
CN(C)CCS(=O)(=O)CCN(C)C,109%,110%,103%,104%,102%,98.7%,97.8%,105%,108%,106%,–,97.2%,103%,107%,112%,102%,104%,–,113%,96%
CCC(=O)N1C/C(=C/c2ccc(Br)cc2)C(=O)/C(=C/c2ccc(Br)cc2)C1,-58.9% (active),1.74% (active),-32.7% (active),-81.4% (active),-42.8% (active),-53.8% (active),-80.3% (active),-87.7% (active),-72.4% (active),-33.8% (active),–,-48.8% (active),-31.2% (active),-54.9% (active),-25.9% (active),-12% (active),-15.1% (active),-35.6% (active),-95.9% (active),-66.4% (active)
CCOC(=O)C(CSC(c1ccccc1)(c1ccccc1)c1ccccc1)NC(=O)C(CSC(c1ccccc1)(c1ccccc1)c1ccccc1)NC(c1ccccc1)(c1ccccc1)c1ccccc1 (stereo unspecified),113%,86.8%,107%,97.3%,102%,98.6%,113%,99.6%,99.8%,115%,–,110%,118%,104%,87%,100%,110%,–,94.8%,91.3%
CCN(CC)CCNC(=O)c1ccc(NC(C)=O)cc1,102%,112%,98.1%,93.9%,104%,103%,94.2%,95.3%,118%,115%,100%,94.6%,103%,–,95.2%,114%,107%,101%,98.3%,78.7%
COc1ccc(-c2cc(-c3cccc(NS(C)(=O)=O)c3)nc(N)c2C#N)cc1,8.45% (active),-6.31% (active),42.1%,28.5%,9.4% (active),13.6%,39.9%,44.8%,66%,49.8%,22%,43.3%,67.5%,36.4%,–,19%,19.7%,16.1%,31.9%,–
COc1cc(CNCCCCCCN2C(=O)c3cccc4cccc(c34)C2=O)ccc1O,26.9%,67.1%,84.3%,65.9%,51.4%,10.6%,80.5%,36.3%,18.7%,120%,89.3%,70.5%,85.4%,63.7%,–,45.4%,49.2%,0.634% (active),23.8%,–
COc1ccc2c(c1)O/C(=C\c1ncc([N+](=O)[O-])n1C)C2=O,-13.6% (active),3.5% (active),2.04% (active),-12.6% (active),7.52% (active),-94.2% (active),-85.1% (active),-29.2% (active),-31.9% (active),-54.5% (active),–,-8.55% (active),-27.3% (active),0.77% (active),-26.7% (active),4.88% (active),2.86% (active),7.55% (active),-39.2% (active),-77.7% (active)
C(CCCC1=NCCO1)CCCC1=NCCO1,118%,77.5%,97.8%,97.9%,98%,99.7%,93%,94%,95.4%,98.3%,–,102%,110%,105%,103%,104%,105%,–,90.9%,101%
Cc1cc(Nc2ccc(Cl)cc2)nc(NCCCNc2ccnc3cc(Cl)ccc23)n1,-91.4% (active),-94.9% (active),-14.3% (active),-91.3% (active),-19.4% (active),-99.8% (active),-80.2% (active),-83.8% (active),-99.8% (active),-93.4% (active),–,-75.9% (active),-74.7% (active),-81.1% (active),-36.3% (active),-22.7% (active),-47.7% (active),–,-40.1% (active),12.7%
CC1(C)OC2=C(CC1Br)C(=O)C(=O)c1ccccc12 (stereo unspecified),-11.7% (active),11.1%,-19% (active),-73.7% (active),-16.8% (active),-99.7% (active),-78.9% (active),-77.3% (active),-94% (active),-42.9% (active),-40.1% (active),-75.4% (active),-22.6% (active),-91.7% (active),-62.2% (active),-23.1% (active),-25.6% (active),15.9%,–,101%
COC(=O)C(C(C[N+](=O)[O-])c1ccccc1)=P(c1ccccc1)(c1ccccc1)c1ccccc1 (stereo unspecified),67.7%,85.3%,98.4%,88.3%,85.4%,98.5%,90%,58.1%,109%,89.4%,–,100%,97.2%,93.9%,84.3%,77.1%,90.3%,14.6%,73.1%,59.8%
Clc1nc(Cl)c2c(ncn2C/C=C\Cn2cnc3c(Cl)nc(Cl)nc32)n1,-30.6% (active),-28.9% (active),-15.6% (active),-93.6% (active),-96.2% (active),-91% (active),-79% (active),-94.2% (active),-50.3% (active),5.02% (active),-79.8% (active),-5.17% (active),-97.2% (active),-100% (active),-100% (active),-81% (active),-59.4% (active),-66.3% (active),–,–
